Laboratory results from the supplement of paper PMC9262897, “Low-cost anti-mycobacterial drug discovery using engineered E. coli” (Nature Communications, 2022).
Where a name gives a salt, the structure may show the parent alone. ± gives the standard deviation of the averaged measurements.

Columns and labels:
Test in all cases: growth (OD600 after 10 h); higher = more growth (less inhibition)
[1] = test system: E. coli TESEC Alr+ wild-type control; settings: compound 0.1 mM; raw OD600 reference: median of DMSO wells 0.241, cell-free background 0.041
Protocol: (§1)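 TESEC Mtb Alr E. coli, or the Alr+ wild-type control, in 384-well plates with Prestwick library compounds at 0.1 mM and 1% DMSO, across arabinose induction levels of 1E3 to 1E7 nM. Growth is read as OD600 after 10 h at 37 °C in triplicate biological replicates.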

[2] = test system: E. coli TESEC Mtb Alr; settings: compound 0.1 mM
Protocol: as §1

[3] = test system: E. coli TESEC Mtb Asd; settings: compound 0.1 mM
Protocol: (§2)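 TESEC E. coli strains in which the native enzyme is deleted and replaced by arabinose-inducible Mtb Asd, DapB, CysH or TrpD, each grown in its selective medium. Strains were screened against the Prestwick library at 0.1 mM and 1% DMSO in 384-well format at low and high arabinose induction. Growth is read as OD600 after 10 h in triplicate.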

[4] = test system: E. coli TESEC Mtb DapB; settings: compound 0.1 mM
Protocol: as §2

[5] = test system: E. coli TESEC Mtb Alr; settings: compound 0.1 mM; remark: listed apart in the source
Protocol: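 TESEC Mtb Alr E. coli (ΔaraC ΔtolC ΔentC Δalr ΔdadX, arabinose-inducible Mtb Alr) or the Alr+ wild-type control strain, grown in defined M9-fructose medium without D-alanine in 96-well plates with Prestwick library compounds at 0.1 mM and 1% DMSO. Low Alr induction is 0.1 µM arabinose and high induction is 10 mM arabinose.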

[6] = arabinose 1000 nM, raw OD600 reference: median of DMSO wells 0.294, cell-free background 0.041
[7] = arabinose 10000 nM, raw OD600 reference: median of DMSO wells 0.264, cell-free background 0.041
[8] = arabinose 100000 nM, raw OD600 reference: median of DMSO wells 0.201, cell-free background 0.041
[9] = arabinose 1000000 nM, raw OD600 reference: median of DMSO wells 0.193, cell-free background 0.041
[10] = arabinose 10000000 nM, raw OD600 reference: median of DMSO wells 0.146, cell-free background 0.041
[11] = arabinose induction (level): High, raw OD600 reference: median of DMSO wells 0.331, cell-free background 0.041
[12] = arabinose induction (level): Low, raw OD600 reference: median of DMSO wells 0.417, cell-free background 0.041
[13] = arabinose induction (level): High, raw OD600 reference: median of DMSO wells […], cell-free background 0.041
[14] = arabinose induction (level): Low, raw OD600 reference: median of DMSO wells 0.227, cell-free background 0.041
[15] = arabinose 100 nM, raw OD600 reference: median of DMSO wells 0.413, cell-free background 0.052
[16] = arabinose 10000000 nM, raw OD600 reference: median of DMSO wells […], cell-free background 0.052

SMILES	growth [1]	growth [2, 6]	growth [2, 7]	growth [2, 8]	growth [2, 9]	growth [2, 10]	growth [3, 11]	growth [3, 12]	growth [4, 13]	growth [4, 14]	growth [5, 15]	growth [5, 16]
O=C(NCC(O)CO)c1c(I)c(C(=O)NCC(O)CO)c(I)c(N(CCO)C(=O)CO)c1I (stereo unspecified) [Ioversol]	0.257 ± 0.0068	0.308 ± 0.017	0.288 ± 0.013	0.208 ± 0.015	0.192 ± 0.0057	0.169 ± 0.0037	0.477 ± 0.014	0.46 ± 0.019	0.202 ± 0.015	0.256 ± 0.028	0.408 ± 0.015	0.362 ± 0.017
C[C@]12C=CC(=O)C=C1CC[C@@H]1[C@@H]2[C@@H](O)C[C@@]2(C)[C@H]1CC[C@]2(O)C(=O)CO [Prednisolone]	0.213 ± 0.0043	0.263 ± 0.0084	0.248 ± 0.01	0.162 ± 0.0057	0.147 ± 0.0034	0.13 ± 0.0047	0.258 ± 0.038	0.456 ± 0.034	0.179 ± 0.015	0.254 ± 0.041	0.426 ± 0.009	0.306 ± 0.011
CCCc1nc(C)c2c(=O)nc(-c3cc(S(=O)(=O)N4CCN(CC)CC4)ccc3OCC)[nH]n12 [Vardenafil]	0.148 ± 0.0033	0.221 ± 0.0081	0.26 ± 0.011	0.18 ± 0.0021	0.107 ± 0.0037	0.126 ± 0.0068	0.189 ± 0.02	0.238 ± 0.052	0.151 ± 0.0082	0.173 ± 0.018	0.41 ± 0.0051	0.305 ± 0.014
O=C(N/N=C/c1ccc([N+](=O)[O-])o1)c1ccc(O)cc1 [Nifuroxazide]	0.148 ± 0.0071	0.217 ± 0.018	0.0914 ± 0.0034	0.164 ± 0.022	0.0664 ± 0.0028	0.133 ± 0.0085	0.053 ± 0.00057	0.0519 ± 0.0049	0.0553 ± 0.0015	0.0557 ± 0.0021	0.0646 ± 0.0031	0.0578 ± 0.0014
NCCCC(O)(P(=O)(O)O)P(=O)(O)O [Alendronate sodium]	0.259 ± 0.0047	0.305 ± 0.013	0.265 ± 0.007	0.24 ± 0.033	0.178 ± 0.0032	0.162 ± 0.0058	0.343 ± 0.043	0.414 ± 0.04	0.214 ± 0.022	0.227 ± 0.019	0.422 ± 0.012	0.204 ± 0.023
CCN[C@H]1C[C@H](C)S(=O)(=O)c2sc(S(N)(=O)=O)cc21 [Dorzolamide hydrochloride]	0.24 ± 0.0034	0.296 ± 0.003	0.293 ± 0.013	0.211 ± 0.038	0.187 ± 0.0042	0.15 ± 0.0023	0.216 ± 0.014	0.355 ± 0.06	0.199 ± 0.016	0.253 ± 0.023	0.4329 ± 0.0026	0.337 ± 0.019
c1cnc(N2CCN(Cc3ccc4c(c3)OCO4)CC2)nc1 [Piribedil hydrochloride]	0.2234 ± 0.0017	0.273 ± 0.0036	0.256 ± 0.0059	0.179 ± 0.01	0.166 ± 0.0044	0.14 ± 0.0043	0.218 ± 0.013	0.399 ± 0.027	0.178 ± 0.01	0.202 ± 0.013	0.398 ± 0.014	0.366 ± 0.01
CN1CCN2c3ncccc3Cc3ccccc3C2C1 (stereo unspecified) [Mirtazapine]	0.217 ± 0.0068	0.281 ± 0.0088	0.2774 ± 0.0027	0.225 ± 0.025	0.182 ± 0.021	0.162 ± 0.0043	0.261 ± 0.11	0.29 ± 0.013	0.212 ± 0.0063	0.249 ± 0.019	0.414 ± 0.014	0.336 ± 0.014
